The sample as a whole holds a higher share of hits than the screen did.
Mtb RmlCD inh: M. tuberculosis RmlC/RmlD coupled enzyme inhibitors, primary screen, biochemical, compound mixtures, 384-well, from 1536-well plates; 0.03% of 160,000 active; inhibition, % at 3.6 µM; RmlC+RmlD coupled enzyme assay, percent inhibition; primary screen in compound mixtures; AID 1533, 2009; dTDP-4-dehydrorhamnose reductase (Mycobacterium tuberculosis (strain ATCC 25618 / H37Rv)) …; in the data active means inhibition mostly above about 34%, no sharp cut-off
Target sequence (P9WH09 whole entry, looked up): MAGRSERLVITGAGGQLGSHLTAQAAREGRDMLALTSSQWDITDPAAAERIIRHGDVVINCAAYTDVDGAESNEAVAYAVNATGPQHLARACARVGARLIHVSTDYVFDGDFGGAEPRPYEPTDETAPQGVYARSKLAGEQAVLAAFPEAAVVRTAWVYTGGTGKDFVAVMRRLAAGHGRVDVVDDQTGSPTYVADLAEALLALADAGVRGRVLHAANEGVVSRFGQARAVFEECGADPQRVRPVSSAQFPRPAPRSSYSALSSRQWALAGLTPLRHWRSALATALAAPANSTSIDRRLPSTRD
Target sequence (P9WH11 whole entry, looked up): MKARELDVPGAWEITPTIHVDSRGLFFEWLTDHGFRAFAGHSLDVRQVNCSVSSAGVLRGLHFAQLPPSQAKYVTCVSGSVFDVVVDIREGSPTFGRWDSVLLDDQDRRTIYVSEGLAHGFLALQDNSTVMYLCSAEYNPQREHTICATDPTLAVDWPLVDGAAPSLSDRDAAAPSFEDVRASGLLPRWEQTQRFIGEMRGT
Large screens that a line does not name were inactive.

CCOc1cc(O)c(-c2[nH]ncc2-c2nc(C)cs2)cc1CC	none
Cc1ccc2c(c1)c1ncnc(N3CCOCC3)c1n2C	Mtb RmlCD inh 96
CCc1nc(SCC(=O)O)c(C#N)cc1C	none
O=C(COC(=O)c1ccc(Br)cc1)NCc1ccc(F)cc1	none
CCc1nc(SCC(=O)c2cccs2)c2oc3ccccc3c2n1	none
O=c1oc2c(CN3CCOCC3)c(O)ccc2c2c1CCCC2	Mtb RmlCD inh 44
Cc1ccc2c(c1)c1ncnc(N3CCC4(CC3)OCCO4)c1n2C	none
Nc1ccc(Oc2ccc3c(c2)C(=O)N(CC2CCCO2)C3=O)cc1 (stereo not given)	none
CC1=C(C(=O)OC2CCCC2)C(c2ccc(C)o2)C2=C(CC(c3cccs3)CC2=O)N1 (stereo not given)	none
Cc1c(Cc2ccccc2)c(=O)oc2cc(OC(=O)c3ccccc3)ccc12	none
O=C1CC(c2cccc(Cl)c2)CC(O)=C1C=NC1CCCC1 (stereo not given)	none
COC(=O)Cc1c(C)c2cc(Cl)c(OC(=O)c3ccco3)cc2oc1=O	none
Cc1cc(C(=O)CSc2n[nH]c(N)n2)c(C)n1-c1ccc2c(c1)OCO2	none
CCCn1c(=N)c(C(=O)NCC2CCCO2)cc2c(=O)n3cccc(C)c3nc21 (stereo not given)	Mtb RmlCD inh 109
COCCNC(=O)CC(=O)N/N=C/c1ccc(C(=O)OC)cc1	none
CCOC(=O)/C(C#N)=N/Nc1ccccc1C#N	none
Cn1cc(CN2CCC(C(O)c3cccs3)CC2)c(-c2ccccc2F)n1 (stereo not given)	none
O=c1[nH]c2cc3c(cc2cc1CN(Cc1ccco1)C(=S)NCCCN1CCOCC1)OCCO3	none
CCOc1ncccc1C(=O)Nc1ccc2c(C)cc(=O)oc2c1	none
COc1ccc(-c2cc(C(F)(F)F)n3nc(C(=O)N(C)Cc4ccccc4)cc3n2)cc1OC	Mtb RmlCD inh 40
COCCCn1c(=O)/c(=C\c2ccccc2OC(F)F)s/c1=C(/C#N)C(=O)NC(C)C	none
CCn1cc(CNC(=O)c2cc(COc3ccc(F)cc3F)on2)cn1	none

From PubChem
